“And” between values parts separate entries of the source, which are not always exact repeats. Equal entries are not always repeated. The panel holds about 83,000 compounds, 20% with a hit somewhere; the sample as a whole holds those more often.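 Negative percent growth values reflect cell death: -40 means 40% of the cells present at the start died, and -100 means all died.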 The source made the active and inactive calls.
system: HL-60(TB) leukemia; experiment: NCI-60 one-dose screen, 48 h (100 = growth as untreated, 0 = no growth, -100 = all killed); details: 10 µM
Description: Growth inhibition of the HL-60(TB) human tumor cell line is measured as a screen for anti-cancer activity. Cells are grown in 96 well plates and exposed to the test compound for 48 hours. Compounds are tested at a single concentration, which is 10^-5 M for most compounds. The reported endpoint is percent growth (GI% or GIPRCNT), where numbers from 0 - 100% represent growth inhibition, and numbers from -100% - 0 represent cell death. For example, a value of 40 represents 60% growth inhibition. A value of 0 means no net growth occurred over the course of the experiment. A value of -40 indicates 40% of cells at the beginning of the experiment died by the end of the experiment. A value of -100 means all cells are dead at the end of the experiment.
NCI-60 Human Tumor Cell Lines Screen was performed using the standard one-dose NCI protocol, which is described in more detail at https://dtp.cancer.gov/discovery_development/nci-60/default.htm.
Compounds with GIPRCNT values below 10 were considered active. Activity score was based on GIPRCNT using the following formula: […]
Score is 0 for GIPRCNT values of 100 or above, 50 for GIPRCNT values of 0, and 100 for GIPRCNT values of -100.

Row | SMILES | growth
1 | CC(=O)/C=C/c1ccc(OCc2ccc(Cl)cc2)cc1 | 83.9% (inactive)
2 | COc1ccc(Cl)cc1C(=O)NCCc1ccc(S(=O)(=O)NC(=O)NC2CCCCC2)cc1 | 121% (inactive) and 103% (inactive)

same assay, conditions: 10 µM unless noted

Row | SMILES | growth
3 | CCCCCCCCCCCCCCCCCCNC(=S)N/N=C/c1ccc(OC)c(OC)c1 | 73.6% (inactive)
4 | O=C(O)C1(C(=O)O)CCC1.[NH2-].[NH2-].[Pt+2] | 103% (inactive) and 58.7% (inactive)
5 | COc1ccc(C2CC(c3cccc(Nc4ccncc4)c3)=NN2c2ccc(Cl)cc2)cc1 (stereo not given) | -46.5% (active)
6 | COc1cc(C2NC(=O)c3ccccc3N2)ccc1OCCCCCOc1c(OC)cc(C2=NOC(c3cc(OC)c(OC)c(OC)c3)C2)cc1OC (stereo not given) | 68.3% (inactive)
7 | CCCCOC(=O)OCc1cc(=O)c(O)co1 | 95.2% (inactive)
8 | O=C1c2cccc3cccc(c23)C(=O)N1Nc1nc(NC2CCCCC2)nc(N2CCOCC2)n1 | 101% (inactive)
9 | COC(=O)c1ccccc1C(=O)c1c(C)cc(C)cc1C | 84.6% (inactive)
10 | CCN(CC)CCOc1ccc(-c2c(-c3ccccc3)c(=O)oc3ccccc23)cc1 | 107% (inactive)
11 | Cc1ccc(-c2nc3ccc(Cl)cc3c(=O)n2N2C(=O)CSC2c2ccccc2Cl)cc1 (stereo not given) | 97.1% (inactive)
12 | Cc1[nH]c(C(=O)Nc2ccccc2OCc2cccc(C(=O)NCCN)c2)c(Cl)c1Cl | 45% (inactive)
13 | Cn1c2ccccc2c2nn(C(=O)c3ccccc3)c(=O)nc21 | 110% (inactive)
14 | Fc1cnccc1C1CC(c2ccc(N3CCNCC3)cc2)=NN1 (stereo not given) | 77.3% (inactive)
15 | COc1ccc(C(O)c2cc3c(N)c(C(=O)Nc4ccc(Cl)cc4)sc3nc2C)cc1 (stereo not given) | -50.1% (active)
16 | CC(=O)c1cc(O)c2ccccc2c1O | 63.9% (inactive)
17 | COc1ccc(-c2cc(-c3cc(OC)ccc3OC)[nH]c(=O)c2C#N)cc1 | 18.1% (inactive)
18 | O=C(O)C1CSCN1 (stereo not given) | 80.4% (inactive) and 83.9% (inactive)
19 | Cc1ccc(NC2=C(Cl)C(=O)c3nc(C)ccc3C2=O)cc1 | -10.8% (active)
20 | CN1CCN(CCCOc2ccc3nc(Nc4ccc(C(F)(F)F)c(Cl)c4)ccc3c2)CC1 | 12.5% (inactive)

Row | SMILES | growth
21 | COc1ccc(-c2nc(SCC(=O)Nc3nc(-c4ccccc4)cs3)[nH]c(=O)c2C#N)cc1 | 92% (inactive)
22 | CCCCCCN1C(=O)C2=C(c3ccc(Cl)cc3)Nc3c(c(C)nn3-c3ccccc3)C2c2ccccc21 (stereo not given) | 102% (inactive)
23 | O=C1/C(=C/c2ccc(Cl)cc2)SC(=S)N1CCc1ccc(O)cc1 | 76.6% (inactive)
24 | c1cncc(CNc2ccccc2-c2nnc(Nc3ccc4c(c3)OCCO4)o2)c1 | 8.71% (active)
25 | O=C(N/N=C/c1ccccc1)C(Oc1ccccc1)c1ccccc1 (stereo not given) | 109% (inactive)
26 | Cc1ccccc1COc1ccc(-c2onc(C)c2-c2ccc(Cl)cc2)cc1 | 17.7% (inactive)
27 | CCN(CC)CCCCCCNc1ccnc2cc(Cl)ccc12 | 103% (inactive)
28 | CC1=CC2(C)/C=C(C)/C=C\CC(O)/C=C3/C=CC(=C4C(=O)OC2(CC1C)C4=O)OC3 (stereo not given) | -54.9% (active)
29 | CCCCCCCSc1ncnc2[nH]ncc12 | 87.4% (inactive)
30 | CCOC(=O)N1C/C(=C/c2ccc(OC)cc2)C(=O)/C(=C/c2ccc(OC)cc2)C1 | 16.7% (inactive)
31 | CC(C)(C)OC[C@@H]1N=C(c2ccc(Br)cc2)Nc2nc3ccccn3c2C1=O | 33.1% (inactive)
32 | O=C(O)CCCCCCCCCCCCCCC(=O)O | 102% (inactive)
33 | Nc1nc2c(nnn2Cc2ccc(Cl)c(Cl)c2)c(=O)[nH]1 | 95% (inactive)
34 | O=C(Nc1cccc(-n2ccc3c(NC(=O)c4ccccc4)nccc32)c1)c1cccc(C(F)(F)F)c1 | 0.531% (active)
35 | COc1ccc2nc3ccccc3c(NCCNCCO)c2c1 | 6.15% (active)
36 | CCCCCOc1ccc(/C=N/Nc2cc(C)nc3ccc(Br)cc23)cc1 | -2.49% (active)
37 | CCCCCc1cc[n+](CC(=O)c2ccccc2)cc1 | 91% (inactive) and 99.9% (inactive)
38 | COc1cc2oc(-c3cccc(NC(=O)c4ccccc4)c3)cc(=O)c2c(OC)c1OC | 60.5% (inactive)

same assay, conditions: 100 µM

Row | SMILES | growth
39 | CC(=O)/C=C/c1ccc(OCc2ccc(Cl)cc2)cc1 | 14% (inactive)
40 | COc1ccc(Cl)cc1C(=O)NCCc1ccc(S(=O)(=O)NC(=O)NC2CCCCC2)cc1 | 94.2% (inactive)
